From PubChem BioAssay (NCATS)
Inconclusive results are not listed. Entries that show only a call come without a potency. Calls of active or inactive are those of the source. The call rests on the fitted dose curve; in most records, active means well fitted curve in the direction sought with a large enough effect; inconclusive means small, poorly fitted or top-dose-only effect, or another doubt; inactive means no such curve, though single readings can be large; an effect the other way counts as inactive or inconclusive.

Columns and labels:
[1] = target: Aldehyde dehydrogenase, mitochondrial (Homo sapiens) (UniProt P05091); assay: qHTS for Inhibitors of the Aldehyde Dehydrogenase Family (ALDH2) Primary screen (AID 2061308); conditions: ALDH2 enzyme inhibition qHTS, 1536-well; series mostly up to 56 µM; further: nearly all actives have a fitted effect of over 55% in size
[2] = target: Retinaldehyde dehydrogenase 3 (Homo sapiens) (UniProt P47895); assay: qHTS for Inhibitors of the Aldehyde Dehydrogenase Family (ALDH1A3) Primary screen (AID 2061315); conditions: ALDH inhibition qHTS; series mostly up to 56 µM

| Compound | Potency [1] | Potency [2] |
| --- | --- | --- |
| O=C(Nc1nnc(-c2ccco2)o1)c1ccc(Cl)cc1 | inactive | inactive |
| COC(=N)c1nc2ccc3ncnc(Nc4ccc(F)cc4Br)c3c2s1 | inactive | inactive |
| O=C1CCCC2=C1C1(CCCC1)N=C(Nc1nc3cc(-c4ccccc4)ccc3o1)N2 | inactive | inactive |
| C=CCNc1oc(-c2cccc(Br)c2)nc1C#N | inactive | inactive |
| COc1cccc(CNc2ccc(S(=O)(=O)Nc3nc4ccccc4o3)cc2)c1O | inactive | inactive |
| O=C(Nc1ccc(-c2nc3ccccc3[nH]2)cc1)Nc1ccc2c(c1)CCCO2 | inactive | inactive |
| CNc1oc(-c2ccc(Cl)c(Cl)c2)nc1C#N | inactive | inactive |
| Oc1ccc(/C=C/c2c(F)cccc2F)c2cccnc12 | inactive | inactive |
| Fc1cnc(-c2ccccc2C(F)F)nc1NCc1ccc(-c2cccnc2)cc1 | inactive | inactive |
| COc1ccc(OC)c(-c2nnc(NC(=O)Nc3ccc4ccccc4c3)s2)c1 | inactive | inactive |
| COc1ccc(C2c3c(nc(C)[nH]c3=O)Oc3ccc4ccccc4c32)cc1OC (centres undefined) | inactive | inactive |
| O=C1CCCC2=C1C(c1[nH]ncc1Cl)N=C(Nc1nc3cc([S+](=O)([O-])N4CCCC4)ccc3o1)N2 (centres undefined) | inactive | inactive |
| COc1nccc(-c2nc(Nc3ccc(F)c(F)c3)c3ccccc3n2)c1Cl | inactive | inactive |
| COc1ccc(C2c3c(nc(CCCc4ccccc4)[nH]c3=O)Oc3ccc4ccccc4c32)cc1OC (centres undefined) | inactive | inactive |
| Cc1ccc(NC(=O)CN2C(=O)N/C(=C\c3cccn3-c3cccc(C(=O)O)c3)C2=O)cc1 | inactive | inactive |
| O=C(Nc1cccc(-c2nn3c(=O)cc(N4CCNCC4)nc3s2)c1)c1ccon1 | inactive | inactive |
| O=C(Nc1ccc(Cl)c(S(=O)(=O)N2CCOCC2)c1)c1ccc(S(=O)(=O)N2CCCCC2)cc1 | inactive | inactive |
| COc1ccc(-c2ccc(=O)n(CC(=O)NCCc3ccccc3)n2)cc1OC | inactive | inactive |
| O=C(CNC(=O)C1CCCCC1)OC(C(=O)Nc1cc(C(F)(F)F)ccc1Cl)c1ccccc1 (centres undefined) | inactive | inactive |

| Compound | Potency [1] | Potency [2] |
| --- | --- | --- |
| Cc1ccccc1-c1nc(NCc2cccs2)c2ccccc2n1 | inactive | inactive |
| Cc1ccc(OCCn2c(CCNC(=O)c3ccccc3F)nc3ccccc32)cc1 | inactive | inactive |
| CCOc1ccc(NC(=O)Nc2ccc(-c3nc4ccccc4[nH]3)cc2)cc1 | inactive | inactive |
| N#Cc1ccc(OC2=NS(=O)(=O)c3ccccc32)cc1 | inactive | inactive |
| Cc1cc(NS(=O)(=O)c2ccc(N(C)C(=O)Cc3ccc(Cl)c(Cl)c3)cc2)no1 | inactive | inactive |
| COc1cc(Nc2nc(-c3ccncc3)nc3ccccc23)ccc1F | inactive | inactive |
| COc1cccc(C2c3c(ncn(-c4ccccn4)c3=N)Oc3ccc4ccccc4c32)c1 (centres undefined) | inactive | inactive |
| CC[C@H]1OC(=O)[C@](C)(F)C(=O)[C@H](C)[C@@H](O[C@@H]2O[C@H](C)C[C@H](N(C)C)[C@H]2O)[C@](C)(OC)C[C@@H](C)C(=O)[C@@H](C)[C@H]2N(CCCCn3cc(-c4cccc(N)c4)nn3)C(=O)O[C@]12C | inactive | inactive |
| c1nc(NCCC2CCCO2)c2cc(-c3ccc4c(c3)OCO4)ccc2n1 (centres undefined) | inactive | inactive |
| COc1cccc(NC(=O)C(OC(=O)CNC(=O)c2ccccc2)c2ccccc2)c1 (centres undefined) | inactive | inactive |
| CC(=O)Nc1sc2c(c1-c1ccc3nc[nH]c3c1)CCNC2 | inactive | inactive |
| CC(C)N1CCc2c(sc(NC(=O)C(F)F)c2-c2nc3ccccc3s2)C1 | inactive | inactive |
| Cn1nnnc1Sc1ncnc2n[nH]c(-c3cccc(S(C)(=O)=O)c3)c12 | inactive | inactive |
| Cc1cn([C@H]2C[C@H](N[S+](=O)([O-])Cc3ccc([N+](=O)[O-])cc3)[C@@H](CO)O2)c(=O)[nH]c1=O | inactive | inactive |
| Cn1c(=O)c2c(nc(OC3CCN(C(=O)C4CC4)CC3)n2CCC(C)(C)C)n(C)c1=O | inactive | inactive |
| Cc1cccc(CNc2ncnc3ccc(-c4cccc(Cl)c4)cc23)c1 | inactive | inactive |
| COc1ccc(COc2ccc(-c3nc4ccccc4[nH]3)cc2)cc1OC | inactive | inactive |
| Cc1ccc(-c2cc(C(=O)Nc3ccc(S(=O)(=O)Nc4ccc(C#N)cc4)cc3)c3ccccc3n2)cc1C | inactive | inactive |
